Key:
Assay in all cases: log2 ratio of Biotin-Ahx-Ub-VS probe labelling (fragment/DMSO); higher = less target engagement (more negative = stronger competition), active = hit call of the paper (q ≤ 0.05, log2 ratio ≤ -1)
Details in all cases: compound concentration: 200 uM; treatment time: 3 h
ALG13 = biological target: T1, ALG13 (UniProt Q9NP73)
T1 sequence (whole entry): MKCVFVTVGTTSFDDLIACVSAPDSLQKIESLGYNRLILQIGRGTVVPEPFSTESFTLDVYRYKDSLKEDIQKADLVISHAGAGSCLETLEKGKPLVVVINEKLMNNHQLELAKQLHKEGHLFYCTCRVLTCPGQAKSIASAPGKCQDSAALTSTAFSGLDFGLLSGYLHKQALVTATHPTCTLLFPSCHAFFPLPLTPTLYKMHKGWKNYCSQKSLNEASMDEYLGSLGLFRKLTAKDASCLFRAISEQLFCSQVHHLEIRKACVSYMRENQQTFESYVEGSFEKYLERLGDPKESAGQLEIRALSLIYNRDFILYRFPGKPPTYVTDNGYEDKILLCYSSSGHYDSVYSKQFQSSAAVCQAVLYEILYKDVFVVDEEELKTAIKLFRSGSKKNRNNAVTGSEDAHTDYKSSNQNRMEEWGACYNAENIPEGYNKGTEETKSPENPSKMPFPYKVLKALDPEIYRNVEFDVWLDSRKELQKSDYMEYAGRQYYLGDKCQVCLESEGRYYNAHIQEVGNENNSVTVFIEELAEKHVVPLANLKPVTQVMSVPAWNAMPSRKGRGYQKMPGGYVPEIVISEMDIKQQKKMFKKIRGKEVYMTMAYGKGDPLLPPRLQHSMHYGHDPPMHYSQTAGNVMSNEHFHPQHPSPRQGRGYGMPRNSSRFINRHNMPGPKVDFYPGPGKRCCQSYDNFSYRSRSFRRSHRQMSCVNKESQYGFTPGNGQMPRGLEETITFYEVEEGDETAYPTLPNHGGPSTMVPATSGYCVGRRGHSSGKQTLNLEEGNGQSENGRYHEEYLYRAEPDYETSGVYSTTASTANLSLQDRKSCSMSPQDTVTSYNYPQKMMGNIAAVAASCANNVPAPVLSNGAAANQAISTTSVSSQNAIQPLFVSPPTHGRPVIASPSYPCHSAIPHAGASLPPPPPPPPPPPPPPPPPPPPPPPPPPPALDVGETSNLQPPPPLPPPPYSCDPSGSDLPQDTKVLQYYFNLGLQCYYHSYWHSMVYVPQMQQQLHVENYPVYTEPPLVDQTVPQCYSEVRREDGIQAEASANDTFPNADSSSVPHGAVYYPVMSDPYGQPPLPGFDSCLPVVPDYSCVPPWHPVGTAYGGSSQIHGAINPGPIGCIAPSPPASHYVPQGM
In short: (§1)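 Fragment (200 µM) or vehicle was incubated for 3 h with triplicate HEK293T lysate samples of 495 µg, which were then treated with Biotin-Ahx-Ub-VS at 0.5 µM final for 1 h. Labelled DUBs were enriched on NeutrAvidin, digested with LysC and trypsin, and analysed by diaPASEF LC-MS/MS. Values are average log2 fragment/vehicle ratios from an unpaired t-test on global-median-normalised Spectronaut label-free quantities, using proteins with ≥2 unique peptides.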

ATXN3 = ATXN3 (UniProt P54252)
ATXN3, sequence (P54252 whole entry): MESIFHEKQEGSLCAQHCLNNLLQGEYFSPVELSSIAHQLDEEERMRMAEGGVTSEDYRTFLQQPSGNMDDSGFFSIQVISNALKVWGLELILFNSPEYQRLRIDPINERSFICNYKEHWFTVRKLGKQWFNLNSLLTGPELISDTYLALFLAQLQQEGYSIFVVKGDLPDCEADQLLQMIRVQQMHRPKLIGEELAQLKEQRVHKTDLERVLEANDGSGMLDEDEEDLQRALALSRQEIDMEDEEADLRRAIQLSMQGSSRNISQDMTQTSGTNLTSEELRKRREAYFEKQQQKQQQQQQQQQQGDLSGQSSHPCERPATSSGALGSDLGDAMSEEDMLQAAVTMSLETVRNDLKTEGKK
In short: as §1

BAP1 = biological target: T2, BAP1 (UniProt Q92560)
T2 sequence (whole entry): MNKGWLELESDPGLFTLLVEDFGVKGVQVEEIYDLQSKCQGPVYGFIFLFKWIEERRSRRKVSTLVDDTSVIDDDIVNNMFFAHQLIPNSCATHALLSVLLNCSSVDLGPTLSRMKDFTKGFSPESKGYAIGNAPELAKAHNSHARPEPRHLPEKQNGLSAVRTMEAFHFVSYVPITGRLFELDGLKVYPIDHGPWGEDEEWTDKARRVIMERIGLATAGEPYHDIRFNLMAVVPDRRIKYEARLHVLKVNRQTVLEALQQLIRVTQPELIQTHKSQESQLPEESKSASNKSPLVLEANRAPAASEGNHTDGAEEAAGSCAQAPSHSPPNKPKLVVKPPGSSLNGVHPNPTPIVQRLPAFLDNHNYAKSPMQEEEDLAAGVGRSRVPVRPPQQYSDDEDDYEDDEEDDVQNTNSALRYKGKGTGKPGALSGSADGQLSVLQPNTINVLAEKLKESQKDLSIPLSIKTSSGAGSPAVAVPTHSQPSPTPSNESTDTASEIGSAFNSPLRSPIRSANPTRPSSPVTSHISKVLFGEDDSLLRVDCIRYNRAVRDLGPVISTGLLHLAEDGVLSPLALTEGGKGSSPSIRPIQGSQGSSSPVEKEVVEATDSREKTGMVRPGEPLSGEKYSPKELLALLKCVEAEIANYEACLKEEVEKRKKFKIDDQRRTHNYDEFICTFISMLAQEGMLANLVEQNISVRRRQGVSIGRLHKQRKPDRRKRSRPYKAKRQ
In short: as §1

EIF3F = EIF3F (UniProt O00303)
EIF3F, sequence (O00303 whole entry): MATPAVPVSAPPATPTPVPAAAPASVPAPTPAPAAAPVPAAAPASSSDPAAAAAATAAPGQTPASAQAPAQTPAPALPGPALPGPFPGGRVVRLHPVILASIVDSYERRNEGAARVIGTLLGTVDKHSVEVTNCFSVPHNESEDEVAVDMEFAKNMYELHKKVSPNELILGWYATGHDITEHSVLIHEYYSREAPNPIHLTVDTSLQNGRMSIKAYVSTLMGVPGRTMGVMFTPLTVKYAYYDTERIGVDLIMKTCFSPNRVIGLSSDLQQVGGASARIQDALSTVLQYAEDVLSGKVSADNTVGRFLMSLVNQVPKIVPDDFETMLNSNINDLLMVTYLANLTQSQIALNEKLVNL
In short: as §1

EIF3H = EIF3H (UniProt O15372)
EIF3H, sequence (O15372 whole entry): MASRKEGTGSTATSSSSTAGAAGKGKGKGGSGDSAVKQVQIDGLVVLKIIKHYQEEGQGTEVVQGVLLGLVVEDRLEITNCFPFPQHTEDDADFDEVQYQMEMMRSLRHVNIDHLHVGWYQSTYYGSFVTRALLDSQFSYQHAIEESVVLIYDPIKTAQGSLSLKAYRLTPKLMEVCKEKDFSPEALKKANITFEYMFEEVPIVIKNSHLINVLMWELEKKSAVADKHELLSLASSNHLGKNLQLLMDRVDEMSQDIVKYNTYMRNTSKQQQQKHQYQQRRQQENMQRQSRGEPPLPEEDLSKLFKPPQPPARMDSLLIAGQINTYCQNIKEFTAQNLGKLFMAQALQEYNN
In short: as §1

FAM105A = biological target: T3, FAM105A (UniProt Q9NUU6)
T3 sequence (whole entry): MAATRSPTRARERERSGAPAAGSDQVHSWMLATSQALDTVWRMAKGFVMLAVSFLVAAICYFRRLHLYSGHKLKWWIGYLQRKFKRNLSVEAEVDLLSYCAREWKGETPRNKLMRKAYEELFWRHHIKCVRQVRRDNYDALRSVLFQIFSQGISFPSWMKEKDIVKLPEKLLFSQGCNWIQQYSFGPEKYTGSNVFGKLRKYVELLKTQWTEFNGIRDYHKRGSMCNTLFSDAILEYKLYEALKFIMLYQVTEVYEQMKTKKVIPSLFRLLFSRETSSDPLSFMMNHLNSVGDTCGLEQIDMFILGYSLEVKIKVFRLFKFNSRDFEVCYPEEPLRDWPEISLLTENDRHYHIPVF
In short: as §1

OTUB1 = OTUB1 (UniProt Q96FW1)
OTUB1, sequence (Q96FW1 whole entry): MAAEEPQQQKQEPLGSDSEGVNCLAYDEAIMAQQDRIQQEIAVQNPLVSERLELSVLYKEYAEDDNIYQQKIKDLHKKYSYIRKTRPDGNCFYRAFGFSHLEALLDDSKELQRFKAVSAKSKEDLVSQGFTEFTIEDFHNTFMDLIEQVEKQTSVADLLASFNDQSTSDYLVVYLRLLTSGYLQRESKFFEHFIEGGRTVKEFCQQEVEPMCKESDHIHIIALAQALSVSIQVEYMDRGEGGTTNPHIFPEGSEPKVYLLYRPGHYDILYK
In short: as §1

OTUD4 = biological target: T4, OTUD4 (UniProt Q01804)
T4 sequence (whole entry): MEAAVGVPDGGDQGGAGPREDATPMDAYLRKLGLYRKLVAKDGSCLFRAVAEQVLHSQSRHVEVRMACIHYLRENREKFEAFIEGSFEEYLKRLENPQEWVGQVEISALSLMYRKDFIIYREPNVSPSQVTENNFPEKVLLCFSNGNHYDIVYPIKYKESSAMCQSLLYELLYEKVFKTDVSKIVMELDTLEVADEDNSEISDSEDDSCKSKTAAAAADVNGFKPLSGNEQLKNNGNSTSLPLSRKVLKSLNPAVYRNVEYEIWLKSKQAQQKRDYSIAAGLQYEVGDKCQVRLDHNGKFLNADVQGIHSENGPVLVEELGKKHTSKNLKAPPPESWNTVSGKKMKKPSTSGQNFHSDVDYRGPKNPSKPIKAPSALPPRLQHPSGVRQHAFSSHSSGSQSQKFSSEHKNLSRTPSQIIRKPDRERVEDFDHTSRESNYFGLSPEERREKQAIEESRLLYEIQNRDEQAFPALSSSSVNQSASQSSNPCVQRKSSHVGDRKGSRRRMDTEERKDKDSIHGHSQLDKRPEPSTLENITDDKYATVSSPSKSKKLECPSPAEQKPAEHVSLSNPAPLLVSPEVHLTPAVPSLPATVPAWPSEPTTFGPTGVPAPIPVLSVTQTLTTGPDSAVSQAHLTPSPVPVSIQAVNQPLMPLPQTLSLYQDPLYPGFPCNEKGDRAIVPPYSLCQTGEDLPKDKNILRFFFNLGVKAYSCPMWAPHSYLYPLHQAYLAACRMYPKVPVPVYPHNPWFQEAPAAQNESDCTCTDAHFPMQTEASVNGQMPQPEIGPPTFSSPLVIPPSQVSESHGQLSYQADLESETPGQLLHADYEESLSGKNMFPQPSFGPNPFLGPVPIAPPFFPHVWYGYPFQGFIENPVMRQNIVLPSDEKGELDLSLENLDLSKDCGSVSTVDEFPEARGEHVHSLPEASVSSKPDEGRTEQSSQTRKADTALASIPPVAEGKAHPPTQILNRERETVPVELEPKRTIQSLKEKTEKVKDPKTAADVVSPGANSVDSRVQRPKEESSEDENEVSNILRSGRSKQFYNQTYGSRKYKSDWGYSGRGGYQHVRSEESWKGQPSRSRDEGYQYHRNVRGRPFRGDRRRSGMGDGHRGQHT
In short: as §1

OTUD5 = biological target: T5, OTUD5 (UniProt Q96G74)
T5 sequence (whole entry): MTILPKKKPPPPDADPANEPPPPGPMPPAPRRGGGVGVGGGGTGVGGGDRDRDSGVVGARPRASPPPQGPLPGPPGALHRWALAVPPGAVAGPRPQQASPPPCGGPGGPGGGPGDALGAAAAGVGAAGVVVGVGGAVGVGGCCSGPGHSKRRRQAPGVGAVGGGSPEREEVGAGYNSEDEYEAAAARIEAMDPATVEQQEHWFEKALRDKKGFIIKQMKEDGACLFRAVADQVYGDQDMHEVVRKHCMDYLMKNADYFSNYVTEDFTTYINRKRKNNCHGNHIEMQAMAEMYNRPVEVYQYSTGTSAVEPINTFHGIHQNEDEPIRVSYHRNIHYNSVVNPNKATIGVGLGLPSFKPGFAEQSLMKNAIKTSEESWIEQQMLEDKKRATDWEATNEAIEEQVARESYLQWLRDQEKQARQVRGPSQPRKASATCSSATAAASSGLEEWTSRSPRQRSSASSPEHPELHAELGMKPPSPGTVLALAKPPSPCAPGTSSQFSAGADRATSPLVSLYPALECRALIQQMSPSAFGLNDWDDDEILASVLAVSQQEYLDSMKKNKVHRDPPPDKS
In short: as §1

Measured: log2 ratio of Biotin-Ahx-Ub-VS probe labelling

Cc1ccc(C)c(NC(=O)CCl)c1
inactive: ALG13 0.0947 | ATXN3 -0.548 | EIF3F -0.246 | EIF3H 0.0185 | FAM105A -0.0979 | OTUB1 -0.23 | OTUD4 -0.598 | OTUD5 -0.833
active: BAP1 -3.51

— the supplement of paper PMC11732987, “Enantioselective OTUD7B fragment discovery through chemoproteomics screening and high-throughput optimisation” (Communications Chemistry, 2025)
